In PubChem BioAssay (NCI) one finds growth data, which are given here for 7 compounds.

Compounds without any hit were thinned out: in the full panel of roughly 83,000, 20% have a hit.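 In brief: 96-well plates, 48 h treatment, single concentration, percent growth endpoint.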 Unmarked numbers belong to inactive results. Calls of active or inactive are those of the source. How the source made its calls: active means growth percent below 10; inactive means the rest.

What all share (assay): NCI-60 one-dose screen, 48 h (100 = growth as untreated, 0 = no growth, -100 = all killed)
One assay relates to SK-MEL-2 melanoma. Particulars: 10 µM unless noted.
The next assay relates to EKVX NSCLC. The conditions noted are these: 10 µM unless noted.
Another assay has as its system SN12C renal. The conditions noted are these: 10 µM unless noted.
The test system of another assay is UO-31 renal. The conditions noted are these: 10 µM unless noted.
The test system of the next assay is TK-10 renal. Particulars: 10 µM unless noted.
The test system of another assay is ACHN renal. Particulars: 10 µM unless noted.
Another assay deals with CAKI-1 renal. Particulars: 10 µM unless noted.
Another assay concerns A498 renal. The conditions noted are these: 10 µM unless noted.
Another assay deals with CCRF-CEM leukemia. Particulars: 10 µM unless noted.
A further assay relates to MOLT-4 leukemia. Particulars: 10 µM unless noted.
A further assay concerns SR leukemia. Particulars: 10 µM unless noted.
The subject of another assay is RPMI-8226 leukemia. Particulars: 10 µM unless noted.
The next assay has as its system OVCAR-8 ovarian. The conditions noted are these: 10 µM unless noted.
The test system of another assay is OVCAR-5 ovarian. Particulars: 10 µM unless noted.
The subject of a further assay is OVCAR-4 ovarian. The conditions noted are these: 10 µM unless noted.
Another assay deals with SK-OV-3 ovarian. The conditions noted are these: 10 µM unless noted.
The next assay deals with IGROV1 ovarian. Particulars: 10 µM unless noted.
The subject of the next assay is OVCAR-3 ovarian. The conditions noted are these: 10 µM unless noted.
The subject of the next assay is HS 578T breast. The conditions noted are these: 10 µM.
A further assay relates to NCI/ADR-RES ovarian. Particulars: 10 µM unless noted.

Turning to `CN1CCN(Cc2ccc(NC(=O)c3cccc(C#Cc4cnc(N)c5ncccc45)c3F)cc2C(F)(F)F)CC1`, the growth in the assay on SK-MEL-2 melanoma was -1.16% (active); with EKVX NSCLC it was 66.8%; in the assay with SN12C renal, 44.5%; in the assay on UO-31 renal it was -96.6% (active); in the assay on TK-10 renal it was 56.2%; with ACHN renal, -77.2% (active). Moreover, the growth in the assay on CAKI-1 renal is 33.6%; in the assay with A498 renal, -15.1% (active); in the assay on CCRF-CEM leukemia, 7.7% (active); in the assay with MOLT-4 leukemia it was 1.77% (active); with SR leukemia, -3.15% (active); in the assay with RPMI-8226 leukemia, -9.88% (active). The growth with OVCAR-8 ovarian was -49.3% (active); in the assay with OVCAR-5 ovarian it was -5.62% (active); in the assay with OVCAR-4 ovarian, 49.6%; in the assay with SK-OV-3 ovarian, 22.3%; in the assay on IGROV1 ovarian, 24.5%; in the assay with OVCAR-3 ovarian, 73.2%. Also, the growth is 18% in the assay on HS 578T breast and 61.3% in the assay with NCI/ADR-RES ovarian.
For `CC(=O)O[C@H]1[C@H](CC#CC#CC[C@@H]2C[C@]3(C)[C@H]4CC=C5[C@H]6[C@@H](C)[C@H](C)CC[C@]6(C(=O)NCCCCCCCCN)CC[C@@]5(C)[C@]4(C)CC[C@H]3C(C)(C)[C@H]2OC(C)=O)C[C@]2(C)[C@H]3CC=C4[C@H]5[C@@H](C)[C@H](C)CC[C@]5(C(=O)NCCCCCCCCN)CC[C@@]4(C)[C@]3(C)CC[C@H]2C1(C)C`, the growth with SK-MEL-2 melanoma is 125%; in the assay on EKVX NSCLC, 110%; with SN12C renal, 97.8%; in the assay with UO-31 renal it was 73.7%; in the assay on TK-10 renal it was 145%; with ACHN renal, 119%. The growth with CAKI-1 renal was 101%; with A498 renal, 118%; with CCRF-CEM leukemia, 105%; in the assay with MOLT-4 leukemia, 103%; in the assay with SR leukemia it was 123%; in the assay with RPMI-8226 leukemia, 95.6%. The growth is 108% in the assay with OVCAR-8 ovarian; 108% in the assay on OVCAR-5 ovarian; 114% with OVCAR-4 ovarian; 108% with SK-OV-3 ovarian; 99.1% in the assay with IGROV1 ovarian; 100% with OVCAR-3 ovarian. For the same compound, the growth with HS 578T breast was 110%; in the assay on NCI/ADR-RES ovarian it was 98.1%.
In the case of `C#CC[C@@H]1C[C@]2(C)[C@H]3CC[C@@H]4[C@H]5C(C(=C)C)CC[C@]5(C(=O)NCCN(CCN)CCN)CC[C@@]4(C)[C@]3(C)CC[C@H]2C(C)(C)[C@H]1OC(C)=O` (stereo not given in full), the growth was 112% in the assay with SK-MEL-2 melanoma; 31% with EKVX NSCLC; 87.8% in the assay with SN12C renal; 74.7% in the assay on UO-31 renal; 95% with TK-10 renal; 91.3% in the assay on ACHN renal. The growth is 56.3% with CAKI-1 renal; 128% with A498 renal; 22.5% in the assay with CCRF-CEM leukemia; 31.1% with MOLT-4 leukemia; -0.547% (active) with SR leukemia; 58.3% with RPMI-8226 leukemia. Moreover, the growth with OVCAR-8 ovarian was 72.1%; in the assay with OVCAR-5 ovarian, 63.3%; with OVCAR-4 ovarian, 21.7%; with SK-OV-3 ovarian it was 105%; in the assay on IGROV1 ovarian, 98%; with OVCAR-3 ovarian it was 48.7%. Besides, the growth in the assay with HS 578T breast was 115%; with NCI/ADR-RES ovarian, 95.4%.
On to `CN1CCN(Cc2ccc(NC(=O)c3cnc(F)c(C#Cc4cnc(N)c5ncccc45)c3)cc2C(F)(F)F)CC1`, for which the growth with SK-MEL-2 melanoma is -30.1% (active); in the assay with EKVX NSCLC, 23.7%; in the assay with SN12C renal, 11.7%; in the assay on UO-31 renal, 7.5% (active); in the assay on TK-10 renal, 28.7%; in the assay with ACHN renal it was 10.1%. The growth in the assay with CAKI-1 renal was 13.1%; in the assay on A498 renal, -25.8% (active); with CCRF-CEM leukemia, 18.2%; in the assay on MOLT-4 leukemia it was 8.73% (active); in the assay with SR leukemia, 13.4%; with RPMI-8226 leukemia, 18.2%. Further, the growth with OVCAR-8 ovarian was 29.6%; in the assay with OVCAR-5 ovarian, 37.2%; in the assay with OVCAR-4 ovarian, 16.6%; with SK-OV-3 ovarian it was 3.65% (active); with IGROV1 ovarian, 13.9%; with OVCAR-3 ovarian it was 46.2%. For the same compound, the growth in the assay on HS 578T breast is -10.1% (active); with NCI/ADR-RES ovarian, 29.9%.
On to `COc1c(-c2cc(-c3ccc(C)o3)[nH]c(=O)n2)c(O)cc2occc12`, for which the growth was 69.6% with SK-MEL-2 melanoma; 69.8% in the assay with EKVX NSCLC; 63.6% in the assay with SN12C renal; 71.5% in the assay with UO-31 renal; 104% in the assay on TK-10 renal; 89.9% in the assay with ACHN renal. Also, the growth with CAKI-1 renal is 63.8%; in the assay on A498 renal, 54.1%; with CCRF-CEM leukemia it was 77.8%; in the assay with MOLT-4 leukemia, 41.1%; with SR leukemia, 27.1%; with RPMI-8226 leukemia, 74.8%. Besides, the growth in the assay with OVCAR-8 ovarian is 73%; in the assay with OVCAR-5 ovarian, 99%; with OVCAR-4 ovarian, 72.4%; in the assay with SK-OV-3 ovarian, 81.8%; with IGROV1 ovarian, 58.4%; in the assay with OVCAR-3 ovarian, 32.9%. Moreover, the growth in the assay with HS 578T breast was 54.5%; with NCI/ADR-RES ovarian, 29.7%.
Regarding `NCCCOc1cc2ccccc2cc1C(=O)NCCCOc1cc2ccccc2cc1C(=O)Nc1ccc(Cl)cc1O`, the growth in the assay on SK-MEL-2 melanoma was -73.8% (active); with EKVX NSCLC it was -45.6% (active); with SN12C renal it was -78.5% (active); in the assay on UO-31 renal, -95.4% (active); in the assay on TK-10 renal it was -95.5% (active); in the assay with ACHN renal it was -95.9% (active). Besides, the growth was -89.9% (active) in the assay on CAKI-1 renal; -38.7% (active) with A498 renal; -16.3% (active) in the assay with CCRF-CEM leukemia; -20.6% (active) in the assay on MOLT-4 leukemia; -7.88% (active) in the assay on SR leukemia; -18.3% (active) in the assay with RPMI-8226 leukemia. In addition, the growth is -57.6% (active) in the assay with OVCAR-8 ovarian; -92.5% (active) in the assay with OVCAR-5 ovarian; -77.4% (active) with OVCAR-4 ovarian; -80.4% (active) in the assay with SK-OV-3 ovarian; -31.6% (active) in the assay with IGROV1 ovarian; -31.2% (active) in the assay on OVCAR-3 ovarian. The growth with HS 578T breast is 14.5%; in the assay on NCI/ADR-RES ovarian it was 29.2%.
Take `COc1ccc2nc(NC(=O)/C(=C/c3cc(OC)c(OC)c(OC)c3)c3ccc(OC)c(OC)c3)sc2c1`: the growth with SK-MEL-2 melanoma was 95.6%; in the assay on EKVX NSCLC, 77.8%; in the assay on SN12C renal it was 99.9%; in the assay on UO-31 renal it was 67.4%; in the assay on TK-10 renal it was 98.5%; with ACHN renal, 94.9%. The growth was 75.9% in the assay with CAKI-1 renal; 95.7% in the assay on A498 renal; 98.6% with CCRF-CEM leukemia; 83.7% with MOLT-4 leukemia; 73% with SR leukemia; 96.6% in the assay on RPMI-8226 leukemia. For the same compound, the growth was 90% with OVCAR-8 ovarian; 91.9% with OVCAR-5 ovarian; 93.4% in the assay on OVCAR-4 ovarian; 104% in the assay on SK-OV-3 ovarian; 81.6% in the assay with IGROV1 ovarian; 84.4% with OVCAR-3 ovarian. The growth in the assay on HS 578T breast was 103%; in the assay on NCI/ADR-RES ovarian it was 89%.
